# Results: PubChem BioAssay (NCATS)
# “And” between values parts separate entries of the source, which are not always exact repeats. Equal entries are not always repeated. Inconclusive results are not listed. Entries that show only a call come without a potency. The source made the active and inactive calls. Calls come from the whole dose curve; as a rule, active = well fitted curve in the direction sought with a large enough effect; inconclusive = small, poorly fitted or top-dose-only effect, or another doubt; inactive = no such curve, though single readings can be large; an effect the other way counts as inactive or inconclusive.
# Experiments:
# [1] = qHTS for Inhibitors of Ubiquitin-specific Protease USP2a Using CHOP2 as the Reporter: Cytotox Assay (AID 652170); conditions: HCT116 viability, CellTiter-Glo luminescence, 72 h; series mostly up to 46.1 µM; note: nearly all actives have a fitted effect of over 70% in size; note: potency is the fitted concentration of half-maximal effect
# How it was run: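 Cytotoxicity read as ATP luminescence (CellTiter-Glo) after 72 hr compound treatment at 37 deg C. Cells: HCT116, 600/well in DMEM plus 10% FBS. Normalization between DMSO-treated cells and cell-free wells.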
# [2] = molecular target: Ubiquitin carboxyl-terminal hydrolase 2 (Homo sapiens) (UniProt O75604); experiment: qHTS for Inhibitors of Ubiquitin-specific Protease USP2a Using CHOP2 as the Reporter: K484 Substrate (AID 652173); conditions: USP2 cleavage of DiUb K48 IQF substrate, fluorescence; series mostly up to 57.5 µM;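 note: cleavage of internally quenched K48 di-ubiquitin substrate measured as rising fluorescence over time; potency is the fitted concentration of half-maximal effect; nearly all actives have a fitted effect of over 70% in size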
# Ubiquitin carboxyl-terminal hydrolase 2 (Homo sapiens), sequence (O75604 whole entry, looked up): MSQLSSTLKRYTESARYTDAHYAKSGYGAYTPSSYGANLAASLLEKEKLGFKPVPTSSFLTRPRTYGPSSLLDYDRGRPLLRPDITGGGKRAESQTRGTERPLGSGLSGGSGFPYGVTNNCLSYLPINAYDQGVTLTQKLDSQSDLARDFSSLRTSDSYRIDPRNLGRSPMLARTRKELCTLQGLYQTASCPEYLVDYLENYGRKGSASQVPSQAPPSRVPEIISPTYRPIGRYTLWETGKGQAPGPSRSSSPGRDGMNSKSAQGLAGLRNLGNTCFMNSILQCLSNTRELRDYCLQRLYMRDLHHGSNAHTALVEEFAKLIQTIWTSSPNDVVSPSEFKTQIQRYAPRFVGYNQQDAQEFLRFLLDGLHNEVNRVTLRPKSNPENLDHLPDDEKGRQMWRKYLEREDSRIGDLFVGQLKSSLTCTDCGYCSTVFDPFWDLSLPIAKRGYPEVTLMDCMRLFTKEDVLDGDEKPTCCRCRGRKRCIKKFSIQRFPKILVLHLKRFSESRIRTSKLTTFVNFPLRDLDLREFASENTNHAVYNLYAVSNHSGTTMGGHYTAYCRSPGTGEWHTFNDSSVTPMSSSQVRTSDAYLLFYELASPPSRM
# How it was run: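 Kinetic fluorescence (Ex 525/Em 598) tracked cleavage of an internally quenched K48 di-ubiquitin substrate, added as a 100 nM solution. The enzyme was added as a 5 nM USP2 solution before compound pinning, with no-enzyme controls. Buffer: Tris pH 8, beta-mercaptoethanol, CHAPS.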
# [3] = molecular target: Tyrosine-protein kinase Yes (Homo sapiens) (UniProt P07947); experiment: qHTS for small molecule inhibitors of Yes1 kinase: Primary Screen (AID 686947); conditions: Yes1 kinase biochemical qHTS inhibition; series mostly up to 76.9 µM; note: nearly all actives have a fitted effect of over 60% in size; note: potency is the fitted concentration of half-maximal effect
# Tyrosine-protein kinase Yes (Homo sapiens), sequence (P07947 whole entry, looked up): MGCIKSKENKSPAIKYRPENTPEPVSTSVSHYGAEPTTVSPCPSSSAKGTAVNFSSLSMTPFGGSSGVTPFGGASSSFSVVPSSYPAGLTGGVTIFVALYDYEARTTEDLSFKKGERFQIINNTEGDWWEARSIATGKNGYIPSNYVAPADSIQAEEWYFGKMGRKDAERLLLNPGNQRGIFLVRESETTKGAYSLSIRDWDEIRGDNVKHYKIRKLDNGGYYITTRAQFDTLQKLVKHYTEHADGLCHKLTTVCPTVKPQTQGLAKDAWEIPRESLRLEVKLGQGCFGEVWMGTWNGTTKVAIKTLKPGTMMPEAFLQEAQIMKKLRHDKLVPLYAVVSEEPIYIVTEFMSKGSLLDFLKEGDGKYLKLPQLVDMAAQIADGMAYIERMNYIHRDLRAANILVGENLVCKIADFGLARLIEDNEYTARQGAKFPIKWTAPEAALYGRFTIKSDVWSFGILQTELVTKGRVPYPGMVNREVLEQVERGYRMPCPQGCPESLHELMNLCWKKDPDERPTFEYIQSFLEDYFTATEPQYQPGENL
# How it was run: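 ADP-Glo luminescence reports ADP formed by 4 nM Yes1 phosphorylating poly(E4Y) (0.3 mg/mL) with 0.1 mM ATP for 60 min at room temperature, following 20 min compound preincubation; normalised between DMSO wells with and without enzyme.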
# [4] = qHTS for small molecule inhibitors of Yes1 kinase: Counter Assay (AID 686950); conditions: series mostly up to 76.9 µM;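 note: no kinase present so only ADP-Glo detection of a fixed ADP amount is tested; luminescence from ADP-Glo reporting ADP in a fixed ATP and ADP mixture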
# How it was run: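 ADP-Glo luminescence read after a 60 min room-temperature incubation of compound with an ATP/ADP mix (0.08 mM/0.02 mM) and no kinase, following a 20 min compound preincubation. Signal scaled between ATP+ADP (max) and 0.1 mM ATP-only (min) wells; Tris pH 7.5, Mg2+, DTT.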
smiles,measurement,setting,value
O=S(=O)(Nc1nccs1)c1ccc(Nc2nc(-c3ccc(F)cc3)cs2)cc1,Potency,[1],inactive
same,Potency,[2],3.06 µM (active) and 9.68 µM (active)
Cc1ccccc1S(=O)(=O)Nc1cnccc1C(=O)Nc1nc(-c2ccccc2)cs1,Potency,[1],18.7 µM (active)
same,Potency,[2],2.43 µM (active)
Cc1ccc(-c2cc(C(=O)Nc3ccc4ccccc4c3)c3ccccc3n2)cc1C,Potency,[1],inactive
same,Potency,[2],19.3 µM (active)
Cc1ccc(S(=O)(=O)Nc2cc([N+](=O)[O-])ccc2C(=O)Nc2nc(-c3ccccc3)cs2)cc1,Potency,[1],5.26 µM (active)
same,Potency,[2],0.968 µM (active)
O=C(Nc1nc(-c2ccccc2)cs1)c1ccncc1NS(=O)(=O)c1ccc(C(F)(F)F)cc1,Potency,[1],inactive
same,Potency,[2],3.06 µM (active)
Cc1ccc(S(=O)(=O)Nc2ccccc2C(=O)Nc2cnc(-c3ccccc3)cn2)cc1,Potency,[1],16.6 µM (active)
same,Potency,[2],3.43 µM (active)
Cc1ccc(-c2cc(C(=O)Nc3ccc(S(N)(=O)=O)cc3)c3cccc(C)c3n2)cc1C,Potency,[1],inactive
same,Potency,[2],17.2 µM (active) and 6.85 µM (active)
Cc1ccc(S(=O)(=O)Nc2cnccc2C(=O)Nc2ccc(-c3nn[nH]n3)cc2)cc1,Potency,[1],inactive
same,Potency,[2],8.63 µM (active)
O=S(=O)(Nc1nccs1)c1ccc(Nc2nc(-c3ccc(-c4ccccc4)cc3)cs2)cc1,Potency,[1],inactive
same,Potency,[2],1.93 µM (active)
O=C(Nc1nc(-c2ccccc2)cs1)c1ccncc1NS(=O)(=O)c1ccc(F)c(F)c1,Potency,[1],inactive
same,Potency,[2],2.17 µM (active)
Cc1ccc(-c2cc(C(=O)NCc3ccc(S(N)(=O)=O)cc3)c3ccccc3n2)cc1C,Potency,[1],inactive
same,Potency,[2],9.68 µM (active)
COc1cc2ncn(-c3cc(OCCc4ccccc4)c(C(N)=O)s3)c2cc1OC,Potency,[3],inactive
same,outcome,[4],inactive
Cc1ccc(S(=O)(=O)Nc2cnccc2C(=O)Nc2nc(-c3ccccc3Cl)cs2)cc1,Potency,[2],1.72 µM (active)
O=C(Nc1nc(-c2ccccc2)cs1)c1ccncc1NS(=O)(=O)c1ccc2c(c1)CCC2,Potency,[2],1.93 µM (active)
Cc1ccc(S(=O)(=O)Nc2ccc(C(=O)Nc3nc(-c4ccccc4)cs3)cc2Cl)cc1,Potency,[2],2.17 µM (active)
NS(=O)(=O)c1ccc(Nc2cc(-c3cccc(O)c3)[nH]n2)cc1,Potency,[3],23.2 µM (active)
same,outcome,[4],inactive
CN(C)c1ccc2[nH]c(O)c(C=Nc3ccc(S(N)(=O)=O)cc3)c2c1,Potency,[3],4.63 µM (active)
same,outcome,[4],inactive
OCc1ccc(-c2nc(-c3ccc4c(c3)OCO4)c(-c3ccccn3)[nH]2)cc1,Potency,[3],inactive
same,outcome,[4],inactive
COc1cc2ncn(-c3cc(OCc4ccccc4Cl)c(C(N)=O)s3)c2cc1OC,Potency,[3],5.19 µM (active)
same,outcome,[4],inactive
COc1cccc(-c2csc(NC(=O)c3ccncc3NS(=O)(=O)c3ccc(C)cc3)n2)c1,Potency,[2],1.72 µM (active)
CCCCC1CCC(C(=O)Nc2ccc(S(=O)(=O)Nc3cc(C)on3)cc2)CC1 (configuration not stated),Potency,[1],inactive
same,Potency,[2],12.2 µM (active)
Fc1ccc(-c2nn3ncccc3c2-c2ccnc(Nc3ccc4c(c3)OCCO4)n2)cc1,Potency,[3],0.0654 µM (active)
same,outcome,[4],inactive
COc1cccc(C=NNc2ncnc3c2cnn3-c2cccc(OC)c2)c1,Potency,[3],7.33 µM (active)
same,outcome,[4],inactive
Clc1ccc(-c2nn3ncccc3c2-c2ccnc(Nc3ccccc3)n2)cc1,Potency,[3],0.292 µM (active)
same,outcome,[4],inactive
CS(=O)(=O)c1ccc(Oc2nccc(-c3c(-c4ccc(F)cc4)ncn3C3CCNCC3)n2)cc1,Potency,[3],inactive
same,outcome,[4],inactive
COc1ccc(-c2csc(NC(=O)c3ccncc3NS(=O)(=O)c3ccc(C)cc3)n2)cc1,Potency,[2],2.17 µM (active)
O=C(Nc1nc(-c2ccc(F)cc2)cs1)c1ccncc1NS(=O)(=O)c1ccc(F)cc1,Potency,[1],inactive
same,Potency,[2],4.85 µM (active)
NS(=O)(=O)c1ccc(N=Nc2c(O)[nH]c3ccc(C(=O)NCCCn4ccnc4)cc23)cc1,Potency,[3],2.6 µM (active)
same,outcome,[4],inactive
CN1CCC(n2cnc(-c3ccc(F)cc3)c2-c2ccnc(Nc3ccccc3)n2)CC1,Potency,[3],1.16 µM (active)
same,outcome,[4],inactive
COC(=O)Nc1nc2ccc(Sc3ccc(NC(=O)Nc4cc(C(F)(F)F)ccc4F)cc3)cc2[nH]1,Potency,[3],inactive
same,outcome,[4],inactive
O=C(Nc1nc(-c2ccccc2)cs1)c1ccncc1NS(=O)(=O)c1ccc(F)cc1Cl,Potency,[1],inactive
same,Potency,[2],1.93 µM (active)
Nc1nc(-c2ccc3c(c2)C(=Cc2cc(Br)c(O)c(Br)c2)C(=O)N3)cs1,Potency,[3],1.46 µM (active)
same,outcome,[4],inactive
COC(=O)Nc1nc2ccc(Oc3ccc(NC(=O)Nc4cccc(C(=O)O)c4)cc3)cc2[nH]1,Potency,[3],inactive
same,outcome,[4],inactive
CCn1c(-c2nonc2N)nc2c(C#CC(C)(C)O)ncc(OCC3CCCN3)c21 (configuration not stated),Potency,[3],26 µM (active)
same,outcome,[4],inactive
Cc1ccc(-c2cc(C(=O)Nc3ccc(S(=O)(=O)N(C)Cc4nccs4)cc3)c3ccccc3n2)cc1C,Potency,[1],inactive
same,Potency,[2],3.85 µM (active)
Cc1ccc(S(=O)(=O)Nc2cnccc2C(=O)Nc2ccc3ccccc3c2)cc1,Potency,[2],6.11 µM (active)
NS(=O)(=O)c1ccc(N=Nc2c(O)[nH]c3ccc(C(=O)NCc4ccncc4)cc23)cc1,Potency,[3],4.63 µM (active)
same,outcome,[4],inactive
COc1ccccc1S(=O)(=O)Nc1cnccc1C(=O)Nc1nc(-c2ccccc2)cs1,Potency,[1],inactive
same,Potency,[2],13.7 µM (active)
Cc1ccc(S(=O)(=O)Nc2cnccc2C(=O)Nc2cccc3ccccc23)cc1,Potency,[2],7.69 µM (active)
Cc1ccc(-c2cc(C(=O)Nc3ccc(S(=O)(=O)Nc4ccncc4)cc3)c3ccccc3n2)cc1C,Potency,[1],inactive
same,Potency,[2],9.68 µM (active)
Cc1ccc(S(=O)(=O)Nc2cnccc2C(=O)Nc2nc(-c3cccc(F)c3)cs2)cc1,Potency,[1],20.9 µM (active)
same,Potency,[2],1.37 µM (active)
CCS(=O)(=O)c1ccc(OC)c(Nc2ncc(-c3cccc(C(C)=O)c3)o2)c1,Potency,[3],0.292 µM (active)
same,outcome,[4],inactive
O=C(Nc1nc(-c2ccccc2)cs1)c1ccncc1NS(=O)(=O)c1cccc(Cl)c1,Potency,[1],inactive
same,Potency,[2],3.85 µM (active)
Cc1ccc(-c2cc(C(=O)Nc3cccc(S(N)(=O)=O)c3)c3ccccc3n2)cc1C,Potency,[2],5.44 µM (active)
NS(=O)(=O)c1ccc(N=Nc2c(O)[nH]c3ccc(-c4cnco4)cc23)cc1,Potency,[3],inactive
same,outcome,[4],inactive
Cc1ccc(-c2cc(C(=O)Nc3ccc(C#N)cc3)c3ccccc3n2)cc1C,Potency,[2],12.2 µM (active)
COc1ccc(-c2nn3ncccc3c2-c2ccnc(Nc3cccc(C(F)(F)F)c3)n2)cc1,Potency,[3],0.582 µM (active)
same,outcome,[4],inactive
Cc1ccc(S(=O)(=O)Nc2cnccc2C(=O)Nc2nc(-c3cc(Br)cs3)cs2)cc1,Potency,[2],2.17 µM (active)
COc1cc(C=NNc2ncnc3c2cnn3C(C)C)ccc1O,Potency,[3],0.184 µM (active)
same,outcome,[4],inactive
COc1cc(C=NNc2ncnc3[nH]ncc23)ccc1O,Potency,[3],0.232 µM (active)
same,outcome,[4],inactive
O=C(Nc1nc(-c2ccccc2)cs1)c1ccncc1NS(=O)(=O)c1ccc(-c2ccccc2)cc1,Potency,[2],1.53 µM (active)
CCn1c(-c2nonc2N)nc2cncc(C(=O)N3CCC(N)C3)c21 (configuration not stated),Potency,[3],inactive
same,outcome,[4],inactive
COC(=O)c1sc(-n2cnc3cc(OC)c(OC)cc32)cc1OCc1ccccc1C(F)(F)F,Potency,[3],0.654 µM (active)
same,outcome,[4],inactive
COc1cc(Nc2ncc3c(C)nc(-c4cccc(C(F)(F)F)c4)n3n2)cc(OC)c1OC,Potency,[3],0.582 µM (active)
same,outcome,[4],inactive
FC(F)(F)c1cccc(Nc2nccc(-c3cnn4nc(-c5ccccc5)ccc34)n2)c1,Potency,[3],14.6 µM (active)
same,outcome,[4],inactive
Fc1ccc(-c2nn3ccccc3c2-c2ccncc2)cc1,Potency,[3],23.2 µM (active)
same,outcome,[4],inactive
O=C(Nc1n[nH]c2nc(-c3ccco3)c(Br)cc12)C1CC1,Potency,[3],8.23 µM (active)
same,outcome,[4],inactive
COc1cccc(-c2c[nH]c3c(NN=Cc4ccncc4)ncnc23)c1,Potency,[3],0.164 µM (active)
same,outcome,[4],inactive
Cc1ccc(O)cc1Nc1ccnc2cc(-c3ccccn3)ccc12,Potency,[3],0.0073 µM (active)
same,outcome,[4],inactive
CS(=O)(=O)CCNCc1ccc(-c2ccc3ncnc(Nc4ccc(OCc5ccccc5)c(C(F)(F)F)c4)c3c2)o1,Potency,[3],inactive
same,outcome,[4],inactive
CCn1c(-c2nonc2N)nc2c(C#CC(C)(C)O)nc(CN3CCCC3)cc21,Potency,[3],23.2 µM (active)
same,outcome,[4],inactive
NS(=O)(=O)c1ccc(N=Nc2c(O)[nH]c3ccc(C(=O)NCCc4cnc[nH]4)cc23)cc1,Potency,[3],2.6 µM (active)
same,outcome,[4],inactive
CCn1c(-c2nonc2N)nc2cnc(Oc3cccc(NC(=O)c4ccc(N(C)C)cc4)c3)cc21,Potency,[3],inactive
same,outcome,[4],inactive
CN(C)CCCn1c(-c2nonc2N)nc2cnccc21,Potency,[3],inactive
same,outcome,[4],inactive
COc1ccc(-c2cc(-c3cn[nH]c3-c3ccccn3)ccn2)cc1,Potency,[3],14.6 µM (active)
same,outcome,[4],inactive
COc1ccc2cc(-c3c(-c4ccncc4)nc(-c4ccc(S(C)=O)cc4C)n3C)ccc2c1 (configuration not stated),Potency,[3],1.64 µM (active)
same,outcome,[4],inactive
Cc1ccc(O)cc1Nc1ccnc2ccc(S(C)(=O)=O)cc12,Potency,[3],0.0021 µM (active)
same,outcome,[4],inactive
CCOc1nccc2c1nc(-c1nonc1N)n2CC,Potency,[3],inactive
same,outcome,[4],inactive
CCN(CC)Cc1ccc(Nc2nccc(-c3cnn4ncccc34)n2)cc1,Potency,[3],7.33 µM (active)
same,outcome,[4],inactive
CS(=O)(=O)CCNCc1ccc(-c2ccc3ncnc(Nc4ccc(OCc5cccc(F)c5)c(C(F)(F)F)c4)c3c2)o1,Potency,[3],inactive
same,outcome,[4],inactive
CS(=O)(=O)CCNCc1cc(-c2cc3c(Nc4ccc(OCc5cccc(F)c5)c(Cl)c4)ncnc3s2)cs1,Potency,[3],46.3 µM (active)
same,outcome,[4],inactive
COc1cc2ncn(-c3cc(OC(C)c4ccccc4Cl)c(C(N)=O)s3)c2cc1OC (configuration not stated),Potency,[3],2.92 µM (active) and 733 nM (active)
same,outcome,[4],inactive
Cc1ccc(NC(=O)c2ccnc(N3CCCC3)c2)cc1-c1ccc(C(=O)NCC2CC2)cc1,Potency,[3],inactive
same,outcome,[4],inactive
CCn1cc(-c2ccnc3[nH]ccc23)c(-c2cccc(NC(=O)Nc3ccc(OCc4ccccc4)cc3)c2)n1,Potency,[3],9.23 µM (active)
same,outcome,[4],inactive
